Compounds with a hit are over-represented: about 7.5% of the library has one in this group of screens.
FLuc modulator – counter-screen for miR-21 project: firefly luciferase inhibitors or activators; purified FLuc, Km substrates, luminescence inhibition; 360,000 compounds, 6.9% hits; P08659; Potency, µM (highest dose often 57.5 µM), for inactives: at the top dose activity change, negative = inhibition, hits mostly inhibitors;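 note: plate controls were vehicle for no effect and reference inhibitor for full effect; nearly all actives have a fitted effect of over 55% in size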
Target sequence (P08659 whole entry, looked up): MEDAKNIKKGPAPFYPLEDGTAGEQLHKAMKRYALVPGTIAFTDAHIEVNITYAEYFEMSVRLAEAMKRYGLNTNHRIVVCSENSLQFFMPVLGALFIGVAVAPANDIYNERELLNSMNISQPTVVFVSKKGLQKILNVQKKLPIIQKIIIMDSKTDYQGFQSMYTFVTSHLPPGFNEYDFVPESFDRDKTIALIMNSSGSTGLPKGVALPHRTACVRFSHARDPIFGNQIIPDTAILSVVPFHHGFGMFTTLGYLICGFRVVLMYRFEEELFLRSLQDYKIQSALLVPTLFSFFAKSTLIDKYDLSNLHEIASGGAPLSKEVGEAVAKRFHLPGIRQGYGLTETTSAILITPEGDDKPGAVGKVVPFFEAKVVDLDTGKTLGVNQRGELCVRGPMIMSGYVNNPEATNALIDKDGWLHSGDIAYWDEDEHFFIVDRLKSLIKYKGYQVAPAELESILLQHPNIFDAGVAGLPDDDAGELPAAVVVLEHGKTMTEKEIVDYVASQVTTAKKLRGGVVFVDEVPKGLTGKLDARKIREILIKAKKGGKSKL
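Purified P. pyralis luciferase, 10 nM final, with Km-level 10 uM D-luciferin and 10 uM ATP in 50 mM Tris acetate pH 7.5, 10 mM Mg acetate, 0.01% Tween-20, 0.05% BSA; 6-point qHTS titration about 60 µM downward; luminescence read.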
KinaseGlo FLuc – blocks Kinase-Glo luciferase, a counter-screen artifact; 200,000 compounds, 0.28% hits; Potency, µM (titrated, usually from 38.3 µM), for inactives: at the highest dose activity change, negative = inhibition, usual class: inhibitors; Kinase-Glo luciferase, ATP luminescence, 8 min; Q27757; note: % is set by controls: 0 for no effect and ±100 for the full control effect; nearly all actives have a fitted effect of over 60% in size
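Kinase-Glo luciferase light output from ATP and luciferin was measured with 10 uM ATP, within the enzyme's linear range. Buffer: 50 mM imidazole pH 7.2, 50 mM KCl, 7 mM MgCl2, 0.01% Tween 20, 0.05% BSA; luminescence read after 8 min at ambient temperature.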
SMN2 splice enh – SMN2 splice variant enhancement | HEK293 SMN2-luciferase splicing reporter, luminescence, 30-36 h | Potency, µM (series often up to 46.1 µM), for the others: at the top dose activity change, positive = activation, usual class: activators | 210,000 compounds, 2.8% hits; note: % of control where 0% means no effect; nearly all actives have a fitted effect of over 55% in size
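qHTS luciferase splicing reporter: luminescence rises when SMN2 exon 7 is included in transfected HEK293 cells. Compound exposure lasted 30-36 h at 37C, with 4.5 mM final sodium butyrate as control, followed by a ONE-Glo read.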
Rab9 prom act – Rab9 promoter activation | Potency, µM (doses to about 9.22 µM), for inactives: at the highest dose activation, negative = inhibition, hits mostly activators | Huh7 Rab9 promoter-luciferase reporter, luminescence, 24 h | 320,000 compounds, 2.8% hits | AID 485297; note: % of control where 0% means no effect; nearly all actives have a fitted effect of over 60% in size
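Stable Rab9-luc Huh7, 1500 cells/well, 2 h settle; cmpd in DMSO, 24 h, 37 °C/5% CO2; luciferase reagent 10 min RT; luminescence.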
ELG1 genotoxic – induces genotoxicity in HEK293T cells with luciferase-tagged ELG1 | HEK293T ELG1-luciferase reporter, luminescence, 16 h | 330,000 compounds, 1.3% hits | Potency, µM (titrated, usually from 46 µM), inactives show at the top dose activity change, positive = activation, hits mostly activators; note: % of control where 0% means no effect; nearly all actives have a fitted effect of over 60% in size
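Reporter readout depends on ELG1 protein level, which increases with genetic stress. After 16 hr compound exposure at 37 °C, luciferase activity was quantified using ONE-Glo.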
NPC1 promoter act – activators of NPC1 promoter; Huh7 NPC1 promoter luciferase reporter, 24 h; Potency, µM (highest dose often 9.22 µM), inactives show at the top dose activation, usual class: activators; 320,000 compounds, 2.4% hits; AID 485313; note: % of control where 0% means no effect; nearly all actives have a fitted effect of over 60% in size
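In 1536-well qHTS, Huh7 cells harboring an NPC1 promoter–luciferase construct received compound for 24 h; activation was quantified by luminescence following luciferase reagent addition.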
Numbers without * were called inactive; ? = inconclusive; nt = no result shown; [ ] = another dose, or the depositor's remark. Calls come from the whole dose curve; as a rule, active = well fitted curve in the direction sought with a large enough effect; inconclusive = small, poorly fitted or top-dose-only effect, or another doubt; inactive = no such curve, though single readings can be large; an effect the other way counts as inactive or inconclusive. Potency is the fitted concentration of half-maximal effect.

SMILES	FLuc modulator	KinaseGlo FLuc	SMN2 splice enh	Rab9 prom act	ELG1 genotoxic	NPC1 promoter act
Cc1nc(S/C(=C/c2ccc(OCc3ccc(C(=O)O)cc3)cc2)C(=O)O)n[nH]1	27µM*	1%	-31%	-4%	0%	6%
O=C(Nc1cccc(F)c1)c1ccc2c(c1)OCCO2	4.8µM*	nt	nt	3.2µM*	?	?
CC(=O)c1ccc(OC(=O)COc2ccccc2)cc1	21µM*	nt	nt	0%	24%	1%
COC(=O)c1ccc(COc2cccc(OC)c2)o1	?	-1%	2%	-2%[1.84 µM]	23µM*	-5%
COc1ccc(/C=C/C(=O)NCCN=C2NS(=O)(=O)c3ccccc32)cc1	15µM*	1%	8%	-10%	-5%	-2%
CCN(CCn1cccn1)C(=O)c1cc(COc2ccccc2SC)on1	8.5µM*	nt	nt	3.5µM*	?	2µM*
COc1ccc(Cc2noc(-c3ccccc3)n2)cc1OC	-10%	4%	-32%	-4%	0%	-2%
CC1Cc2cc(S(=O)(=O)CCC(=O)NCc3ccccc3Cl)ccc2N1C(=O)C1CC1 (stereo unspecified)	-1%	nt	nt	nt	nt	nt
c1cc2c(cc1C(N1CCNCC1)N1CCNCC1)OCO2	nt	-1%[7.66 µM]	-3%[9.22 µM]	nt	nt	nt
C[N+](C)(C)C(C1=CCCC1=O)c1ccccc1 (stereo unspecified)	nt	-3%[7.66 µM]	-1%[9.22 µM]	nt	nt	nt
CCOC(=O)c1c(C)[nH]c(C)c1C(=O)COC(=O)/C=C/c1ccco1	3%	nt	nt	-4%	1%	2%
OC1CCN(c2c3c(nc4cc(-c5ccc(F)cc5)nn24)CCC3)CC1	?	-1%	-7%	3%	-10%	14%
O=C(Nc1ccc2oc(-c3ccccc3)nc2c1)c1cccs1	3.8µM*	0%	3.2µM*	2.5µM*	?	4µM*
c1ccc(-c2noc(-c3ccc4ccccc4c3)n2)cc1	0.27µM*	-14%	-9%	-15%	?	-17%
CCOC(=O)c1cc(OC(=O)c2cc(OC)cc(OC)c2)n(-c2ccccc2)n1	-13%	nt	-7%	nt	nt	nt
O=C(Nc1nc2c(s1)CCCC2)c1ccc(Br)s1	1.5µM*	-4%	?	0.5µM*	?	2.8µM*
Cc1sc2nc(C)n(/N=C/N(C)C)c(=O)c2c1C	-2%	nt	nt	1%	3%	3%
O=C(OCC(=O)N1CCc2ccccc2C1)c1ccc(O)cc1	nt	nt	nt	nt	7%	nt
COc1cccc(C(=O)Nc2ccc(NC(C)=O)cc2)c1	?	-7%	17%	27%	?	15%
O=C(Nc1ccc([N+](=O)[O-])cc1)Nc1ccc2c(c1)OCCO2	2.1µM*	3%	6.3µM*	0.79µM*	-6%	1µM*
CCOC(=O)C1=C(CS(=O)(=O)c2ccc(Br)cc2)NC(=O)NC1c1ccccc1 (stereo unspecified)	5%	nt	-6%	nt	nt	nt
Fc1ccc(-c2nnc(-c3ccc(Cl)cc3)o2)cc1	2.7µM*	-4%	?	0.79µM*	6.5µM*	2µM*
CCn1c(SCc2cccc(Br)c2)nnc1-c1nonc1NC(C)=O	-7%	nt	nt	nt	nt	nt
CC(=O)c1ccc(NC(=O)Nc2ccc(Cl)cc2)cc1	12µM*	-3%	13µM*	1.4µM*	2.1µM*	1.4µM*
CCOC(=O)C1CCN(C(=O)COC(=O)CNC(=O)c2sc3ccccc3c2Cl)CC1	9.5µM*	nt	nt	-3%	0%	-2%
SMILES	FLuc modulator	KinaseGlo FLuc	SMN2 splice enh	Rab9 prom act	ELG1 genotoxic	NPC1 promoter act
O=C(C1CC1)N1CCN(c2nc3ccccc3s2)CC1	21µM*	0%	?	2.2µM*	?	2.8µM*
CC1(C)CNC(=O)c2sc(N3CCCCC3)nc2C1	15µM*	-3%	23%	22%	?	13%
COC(=O)c1nc(NC(=O)C(C)(C)C)n[nH]1	24µM*	3%	2%	-4%	5%	-2%
NC(=NCc1ccc(Cl)cc1Cl)NC(=O)c1nc(Cl)c(N)nc1N	nt	nt	-43%	nt	nt	nt
COc1ccc(C)cc1S(=O)(=O)N1CCN(c2ccccc2)CC1	-1%	nt	nt	2%	-1%	-3%
CCC1CCCCN1CCCNC(=O)c1ccc(N2CCOCC2)c(NS(=O)(=O)c2ccc(OC)cc2)c1 (stereo unspecified)	5%	1%	?	-1%	9%	-4%

High-throughput results as filed in PubChem.
